Measurements published in PMC5540273 (PLoS ONE, 2017).

Assays:
Details in all cases: concentration: 1 μM, replicates: in singlicate; n = 1
SNARK = test system: T1, SNARK
T1 construct: gene NUAK2

SNRK = test system: SNRK
SRC = test system: SRC
SRMS = test system: SRMS
SRPK1 = test system: SRPK1
SRPK2 = test system: SRPK2
SRPK3 = test system: SRPK3
STK16 = test system: STK16
STK33 = test system: STK33
STK35 = test system: STK35
STK36 = test system: STK36
STK39 = test system: STK39
SYK = test system: SYK
SgK110 = test system: SgK110
TAK1 = test system: T2, TAK1
T2 construct: gene MAP3K7

TAOK1 = test system: TAOK1
TAOK2 = test system: TAOK2
TAOK3 = test system: TAOK3
TBK1 = test system: TBK1
TEC = test system: TEC
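Further: KINOMEscan kinase panel screen.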

For `O=C(Nc1n[nH]c2cc(-c3cccs3)ccc12)C1CC1` [SB-731284], the “%Inh” value (SNARK) was 13%, the “%Inh” value (SNRK) was 42% and the “%Inh” value (SRC) was 0%. The “%Inh” value (SRMS) was 1%, the “%Inh” value (SRPK1) was 44% and the “%Inh” value (SRPK2) was 23%. The “%Inh” value (SRPK3) was 52%, the “%Inh” value (STK16) was 4% and the “%Inh” value (STK33) was 0%. For the same molecule, the “%Inh” value (STK35) was 15%, the “%Inh” value (STK36) was 0% and the “%Inh” value (STK39) was 0%. For the same molecule, the “%Inh” value (SYK) was 0%, the “%Inh” value (SgK110) was 0% and the “%Inh” value (TAK1) was 23%. The “%Inh” value (TAOK1) was 61%, the “%Inh” value (TAOK2) was 0% and the “%Inh” value (TAOK3) was 34%. The “%Inh” value (TBK1) was 47% and the “%Inh” value (TEC) was 0%.

For `CN1CCN(Cc2ccc(NC(=O)Nc3ccc(N(C)c4ccnc(Nc5ccc(CS(C)(=O)=O)cc5)n4)cc3)cc2)CC1.Cl` [GW827654], the “%Inh” value (SNARK) was 59%, the “%Inh” value (SNRK) was 10% and the “%Inh” value (SRC) was 3%. The “%Inh” value (SRMS) was 0%, the “%Inh” value (SRPK1) was 92.3% and the “%Inh” value (SRPK2) was 31%. The “%Inh” value (SRPK3) was 82%, the “%Inh” value (STK16) was 80% and the “%Inh” value (STK33) was 0%. For the same molecule, the “%Inh” value (STK35) was 18%, the “%Inh” value (STK36) was 49% and the “%Inh” value (STK39) was 36%. The “%Inh” value (SYK) was 84%, the “%Inh” value (SgK110) was 0% and the “%Inh” value (TAK1) was 89%. The “%Inh” value (TAOK1) was 13%, the “%Inh” value (TAOK2) was 0% and the “%Inh” value (TAOK3) was 0%. The “%Inh” value (TBK1) was 30% and the “%Inh” value (TEC) was 9%.

`Cc1ccc(NC(=O)c2ccnc(N3CCCCC3)c2)cc1-c1ccc(C(=O)NCC2CC2)cc1` [GW775610] was tested, and the “%Inh” value (SNARK) was 0%, the “%Inh” value (SNRK) was 0% and the “%Inh” value (SRC) was 0%. The “%Inh” value (SRMS) was 0%, the “%Inh” value (SRPK1) was 0% and the “%Inh” value (SRPK2) was 0%. The “%Inh” value (SRPK3) was 14%, the “%Inh” value (STK16) was 0% and the “%Inh” value (STK33) was 0%. For the same molecule, the “%Inh” value (STK35) was 0%, the “%Inh” value (STK36) was 0% and the “%Inh” value (STK39) was 15%. The “%Inh” value (SYK) was 0%, the “%Inh” value (SgK110) was 0% and the “%Inh” value (TAK1) was 0%. For the same molecule, the “%Inh” value (TAOK1) was 0%, the “%Inh” value (TAOK2) was 0% and the “%Inh” value (TAOK3) was 0%. For the same molecule, the “%Inh” value (TBK1) was 0% and the “%Inh” value (TEC) was 0%.

`CCn1cnc2c(NCc3ccccc3)ncnc21` [SKF-96418] was tested, and the “%Inh” value (SNARK) was 0%, the “%Inh” value (SNRK) was 0% and the “%Inh” value (SRC) was 0%. The “%Inh” value (SRMS) was 26%, the “%Inh” value (SRPK1) was 0% and the “%Inh” value (SRPK2) was 47%. For the same molecule, the “%Inh” value (SRPK3) was 18%, the “%Inh” value (STK16) was 0% and the “%Inh” value (STK33) was 0%. For the same molecule, the “%Inh” value (STK35) was 0%, the “%Inh” value (STK36) was 0% and the “%Inh” value (STK39) was 16%. The “%Inh” value (SYK) was 0%, the “%Inh” value (SgK110) was 0% and the “%Inh” value (TAK1) was 0%. For the same molecule, the “%Inh” value (TAOK1) was 0%, the “%Inh” value (TAOK2) was 27% and the “%Inh” value (TAOK3) was 0%. For the same molecule, the “%Inh” value (TBK1) was 17% and the “%Inh” value (TEC) was 0%.

With `COc1cc(Nc2nccc(N3CCC(NC(=O)Nc4ccc5c(c4)OCO5)C3)n2)cc(OC)c1OC` (centres unmarked) [GSK1379766] the “%Inh” value (SNARK) was 13%, the “%Inh” value (SNRK) was 0% and the “%Inh” value (SRC) was 0%. For the same molecule, the “%Inh” value (SRMS) was 0%, the “%Inh” value (SRPK1) was 45% and the “%Inh” value (SRPK2) was 0%. The “%Inh” value (SRPK3) was 0%, the “%Inh” value (STK16) was 72% and the “%Inh” value (STK33) was 0%. The “%Inh” value (STK35) was 0%, the “%Inh” value (STK36) was 0% and the “%Inh” value (STK39) was 9%. The “%Inh” value (SYK) was 39%, the “%Inh” value (SgK110) was 0% and the “%Inh” value (TAK1) was 0%. For the same molecule, the “%Inh” value (TAOK1) was 0%, the “%Inh” value (TAOK2) was 0% and the “%Inh” value (TAOK3) was 0%. The “%Inh” value (TBK1) was 33% and the “%Inh” value (TEC) was 6%.

With `CC(C)c1nc(-c2cccc(NS(=O)(=O)c3c(F)cccc3F)c2)c(-c2ccnc(Nc3ccc(N4CCOCC4)nc3)n2)s1.Cl` [GSK1723980] the “%Inh” value (SNARK) was 0%, the “%Inh” value (SNRK) was 0% and the “%Inh” value (SRC) was 100%. For the same molecule, the “%Inh” value (SRMS) was 99.7%, the “%Inh” value (SRPK1) was 48% and the “%Inh” value (SRPK2) was 0%. The “%Inh” value (SRPK3) was 0%, the “%Inh” value (STK16) was 30% and the “%Inh” value (STK33) was 62%. For the same molecule, the “%Inh” value (STK35) was 30%, the “%Inh” value (STK36) was 100% and the “%Inh” value (STK39) was 10%. For the same molecule, the “%Inh” value (SYK) was 69%, the “%Inh” value (SgK110) was 0% and the “%Inh” value (TAK1) was 81%. For the same molecule, the “%Inh” value (TAOK1) was 0%, the “%Inh” value (TAOK2) was 0% and the “%Inh” value (TAOK3) was 0%. The “%Inh” value (TBK1) was 18% and the “%Inh” value (TEC) was 80%.

`CN(c1ccc(NC(=O)Nc2cccc(Cl)c2)cc1)c1ccnc(N)n1.Cl` [GW830707] was tested, and the “%Inh” value (SNARK) was 0%, the “%Inh” value (SNRK) was 0% and the “%Inh” value (SRC) was 15%. For the same molecule, the “%Inh” value (SRMS) was 3%, the “%Inh” value (SRPK1) was 3% and the “%Inh” value (SRPK2) was 0%. The “%Inh” value (SRPK3) was 8%, the “%Inh” value (STK16) was 6% and the “%Inh” value (STK33) was 2%. The “%Inh” value (STK35) was 0%, the “%Inh” value (STK36) was 0% and the “%Inh” value (STK39) was 0%. The “%Inh” value (SYK) was 2%, the “%Inh” value (SgK110) was 0% and the “%Inh” value (TAK1) was 19%. The “%Inh” value (TAOK1) was 0%, the “%Inh” value (TAOK2) was 8% and the “%Inh” value (TAOK3) was 0%. For the same molecule, the “%Inh” value (TBK1) was 0% and the “%Inh” value (TEC) was 0%.

`COc1cccc(NC(=O)NCCNc2ccnc(Nc3ccc(F)cc3)n2)c1` [GSK1379879] was tested, and the “%Inh” value (SNARK) was 0%, the “%Inh” value (SNRK) was 0% and the “%Inh” value (SRC) was 0%. The “%Inh” value (SRMS) was 0%, the “%Inh” value (SRPK1) was 0% and the “%Inh” value (SRPK2) was 0%. For the same molecule, the “%Inh” value (SRPK3) was 3%, the “%Inh” value (STK16) was 0% and the “%Inh” value (STK33) was 0%. The “%Inh” value (STK35) was 1%, the “%Inh” value (STK36) was 0% and the “%Inh” value (STK39) was 1%. The “%Inh” value (SYK) was 20%, the “%Inh” value (SgK110) was 0% and the “%Inh” value (TAK1) was 0%. For the same molecule, the “%Inh” value (TAOK1) was 0%, the “%Inh” value (TAOK2) was 0% and the “%Inh” value (TAOK3) was 0%. For the same molecule, the “%Inh” value (TBK1) was 13% and the “%Inh” value (TEC) was 0%.

For `Cc1ccc(C)c(NC(=O)Nc2ccc(C)c(-c3ccc(C(=O)Nc4ccncc4)cc3)c2)c1` [GSK1398473], the “%Inh” value (SNARK) was 0%, the “%Inh” value (SNRK) was 5% and the “%Inh” value (SRC) was 8%. The “%Inh” value (SRMS) was 0%, the “%Inh” value (SRPK1) was 26% and the “%Inh” value (SRPK2) was 0%. The “%Inh” value (SRPK3) was 0%, the “%Inh” value (STK16) was 8% and the “%Inh” value (STK33) was 3%. The “%Inh” value (STK35) was 6%, the “%Inh” value (STK36) was 2% and the “%Inh” value (STK39) was 5%. For the same molecule, the “%Inh” value (SYK) was 17%, the “%Inh” value (SgK110) was 20% and the “%Inh” value (TAK1) was 0%. The “%Inh” value (TAOK1) was 0%, the “%Inh” value (TAOK2) was 0% and the “%Inh” value (TAOK3) was 0%. For the same molecule, the “%Inh” value (TBK1) was 2% and the “%Inh” value (TEC) was 5%.

With `O=C1NC(=O)C(c2ccccc2Cl)=C1Nc1cccc(Cl)c1` [SB-342409] the “%Inh” value (SNARK) was 0%, the “%Inh” value (SNRK) was 11% and the “%Inh” value (SRC) was 0%. The “%Inh” value (SRMS) was 0%, the “%Inh” value (SRPK1) was 21% and the “%Inh” value (SRPK2) was 0%. For the same molecule, the “%Inh” value (SRPK3) was 23%, the “%Inh” value (STK16) was 13% and the “%Inh” value (STK33) was 0%. For the same molecule, the “%Inh” value (STK35) was 6%, the “%Inh” value (STK36) was 0% and the “%Inh” value (STK39) was 9%. For the same molecule, the “%Inh” value (SYK) was 0%, the “%Inh” value (SgK110) was 0% and the “%Inh” value (TAK1) was 0%. For the same molecule, the “%Inh” value (TAOK1) was 0%, the “%Inh” value (TAOK2) was 0% and the “%Inh” value (TAOK3) was 11%. The “%Inh” value (TBK1) was 7% and the “%Inh” value (TEC) was 13%.
